Results: PubChem BioAssay (Tox21)
Records with an inconclusive call do not appear. Activity calls are given as the source filed them. Unless noted, calls come from the whole dose curve; as a rule, active = well fitted curve in the direction sought with a large enough effect in the repeat runs; inconclusive = weak or mixed curves; inactive = no such curve, though single readings can be large; an effect the other way counts as inactive or inconclusive.

Assays:
[1] = qHTS assay to identify small molecule agonists of the hypoxia (HIF-1) signaling pathway - cell viability counter screen (AID 1224844; calls by dose curve; note: nearly all actives have a fitted effect of over 50% in size)
Procedure, shortened: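 CellTiter-Glo luminescence read-out, 30 min RT, taken in the same wells as the beta-lactamase HRE reporter assay; HRE-bla ME-180 cells, 0.5% dialyzed FBS, 17 hr compound treatment at 37C, 5% CO2.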

[2] = qHTS assay to identify small molecule agonists of H2AX (AID 1224845; active = well fitted activation curve with a large enough effect in the signal ratio in the repeat runs, not every such curve was filed as active; the % refers to the signal ratio)
Procedure, shortened: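 Wild-type CHO-K1 cells, plated overnight, exposed 3hr at 37C to 15 concentrations (0.76% DMSO final). Lysed, then HTRF anti-pH2AX (S139) cryptate and anti-H2AX-d2 antibodies, 24 hr room temperature; 665/620 nm emission read.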

[3] = qHTS assay to identify small molecule agonists of the hypoxia (HIF-1) signaling pathway (AID 1224846; active = well fitted activation curve with a large enough effect in the signal ratio in the repeat runs, not every such curve was filed as active; the % refers to the signal ratio)
Procedure, shortened: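 Beta-lactamase FRET read-out (CCF4-AM substrate) from ME-180 cells carrying an HRE-driven bla reporter, after 17 hrs compound exposure at 37C/5% CO2. Cells were seeded at 2,000 per well in 0.5% dialyzed FBS medium and preincubated 5 hrs.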

[4] = qHTS assay to identify small molecule agonists of H2AX - cell viability counter screen (AID 1224847; calls by dose curve; note: top concentration of the series differs between compounds; nearly all actives have a fitted effect of over 30% in size)
Procedure, shortened: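 Counter-screen for viability: CellTiter-Glo ATP luminescence read after 3 h compound treatment (15-point titration, 0.76% DMSO final) of CHO-K1 cells at 37C, with 30 min room-temperature reagent incubation.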

[5] = qHTS RealTime-Glo MT Cell Viability Assay in HepG2 cells - 24 hour (AID 1224867); note: nearly all actives have a fitted effect of over 50% in size
Procedure, shortened: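 Real-time, nonlytic viability: 600 HepG2 cells/well mixed with NanoLuc enzyme plus prosubstrate; 5 h settle, compound (DMSO) added by pintool; luminescence monitored over 40 h at 37 C.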

[6] = qHTS RealTime-Glo MT Cell Viability Assay in HEK293 cells - 32 hour (AID 1224868); note: top concentration of the series differs between compounds; nearly all actives have a fitted effect of over 50% in size
Procedure, shortened: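 Cells + reagent dispensed (600 cells/well, HEK293) → 5 h at 37 C/5% CO2 → 23 nL compound in DMSO pinned → 40 h at 37 C → luminescence read at 0, 8, 16, 24, 32, 40 h.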

[7] = A CellTox Green Cytotoxicity Assay to monitor cytotoxicity in HEK293 cells - 0 hour (AID 1224869); note: nearly all actives have a fitted effect of over 50% in size
Procedure, shortened: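 Read-out: fluorescence of a cell-impermeant cyanine dye staining DNA of dead cells, proportional to cytotoxicity. HEK293, 600 cells/well with reagent, compound (23 nL DMSO) added after 5 h; reads at 0, 8, 16, 24, 32, 40 h.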

[8] = qHTS RealTime-Glo MT Cell Viability Assay in HepG2 cells - 40 hour (AID 1224870); note: nearly all actives have a fitted effect of over 50% in size
Procedure, shortened: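 HepG2 cells (600/well) mixed with RealTime-Glo MT reagent, settled 5 h at 37 C/5% CO2 before compound addition. Nonlytic NanoLuc luminescence from viable-cell prosubstrate reduction read repeatedly during 40 h treatment at 37 C.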
% is set by controls: 0 for no effect and ±100 for the full control effect.

Cc1ccccc1S(=O)(=O)O
inactive: Potency [1] | Potency [2] | Potency [3] | Potency [4] | Potency [5] | Potency [6] | Potency [7] | Potency [8]

O=C(O)CNCC(=O)O
inactive: activity change, negative = cytotoxicity [1] -0.223% [at 6.97 µM] | activation (H2AX phosphorylation) [2] 4.61% [at 14 µM] | activation [3] 0.217% [at 7.01 µM] | activity change, negative = cytotoxicity [4] -1.6% [at 14 µM] | activity change, negative = cytotoxicity [5] 0.0678% [at 6.97 µM] | activity change, negative = cytotoxic [6] -9.97% [at 6.97 µM] | cytotoxicity [7] -0.535% [at 6.97 µM] | activity change, negative = cytotoxic [8] 1.89% [at 6.97 µM]

CCO[C@H](Cc1ccc(OCCc2ccc(OS(C)(=O)=O)cc2)cc1)C(=O)O
inactive: Potency [1] | Potency [2] | Potency [3] | Potency [4] | Potency [5] | Potency [6] | Potency [7] | Potency [8]

O=C(NCCO[N+](=O)[O-])c1cccnc1
inactive: Potency [1] | Potency [2] | Potency [3] | Potency [4] | Potency [5] | Potency [6] | Potency [7] | Potency [8]

CCOC(=O)C(=O)CCc1ccccc1
inactive: Potency [1] | Potency [2] | Potency [3] | Potency [4] | Potency [5] | Potency [6] | Potency [7] | Potency [8]

CCCCC1=NC2(CCCC2)C(=O)N1Cc1ccc(-c2ccccc2-c2nn[nH]n2)cc1
inactive: Potency [1] | Potency [2] | Potency [3] | Potency [4] | Potency [5] | Potency [6] | Potency [7] | Potency [8]

O=C(O)C(S)C(S)C(=O)O (stereo unspecified)
inactive: Potency [1] | Potency [2] | Potency [3] | Potency [4] | Potency [5] | Potency [6] | Potency [7] | Potency [8]

CCCCC(CC)COC(=O)COc1ccc(Cl)cc1Cl (stereo unspecified)
inactive: Potency [1] | Potency [2] | Potency [3] | Potency [4] | Potency [5] | Potency [6] | Potency [7] | Potency [8]

COC(=O)c1ccc(I)cc1S(=O)(=O)NC(=O)Nc1nc(C)nc(OC)n1
inactive: Potency [1] | Potency [2] | Potency [3] | Potency [4] | Potency [5] | Potency [6] | Potency [7] | Potency [8]

CC1=CC=C(C(C)C)CC1
inactive: Potency [1] | Potency [2] | Potency [3] | Potency [4] | Potency [5] | Potency [6] | Potency [7] | Potency [8]

CCCCO
inactive: Potency [1] | Potency [2] | Potency [3] | Potency [4] | Potency [5] | Potency [6] | Potency [7] | Potency [8]

OCCN1CCN(CCCN2c3ccccc3C=Cc3ccccc32)CC1
inactive: Potency [1] | Potency [2] | Potency [3] | Potency [4] | Potency [5] | Potency [6] | Potency [7] | Potency [8]

CCCCCCCCCCCc1ccccc1
inactive: Potency [1] | Potency [2] | Potency [3] | Potency [4] | Potency [5] | Potency [6] | Potency [7] | Potency [8]

C/C=C/C=C/CO
inactive: Potency [1] | Potency [2] | Potency [3] | Potency [4] | Potency [5] | Potency [7] | Potency [8]

O=P(O)(OCc1ccccc1)OCc1ccccc1
inactive: Potency [1] | Potency [2] | Potency [3] | Potency [4] | Potency [5] | Potency [6] | Potency [7] | Potency [8]

CN(C)CCN(Cc1ccc(Cl)cc1)c1ccccn1
inactive: Potency [1] | Potency [2] | Potency [3] | Potency [4] | Potency [5] | Potency [6] | Potency [7] | Potency [8]

S=C([S-])NCCNC(=S)[S-].[Mn+2]
inactive: Potency [1] | Potency [2] | Potency [3] | Potency [4] | Potency [5] | Potency [7] | Potency [8]

Nc1ncn([C@H]2C[C@H](O)[C@@H](CO)O2)c(=O)n1
inactive: Potency [1] | Potency [2] | Potency [3] | Potency [4] | Potency [5] | Potency [6] | Potency [7] | Potency [8]

COc1cc2nc(Cl)nc(N)c2cc1OC
inactive: Potency [1] | Potency [2] | Potency [3] | Potency [4] | Potency [5] | Potency [7] | Potency [8]

O=[N+]([O-])c1ccc2[nH]ncc2c1
inactive: Potency [1] | Potency [2] | Potency [3] | Potency [4] | Potency [5] | Potency [6] | Potency [7] | Potency [8]

CCCC(=O)Nc1ccc(O)c(C(C)=O)c1
inactive: Potency [1] | Potency [2] | Potency [3] | Potency [4] | Potency [5] | Potency [6] | Potency [7] | Potency [8]

O=C(O)c1ccccc1Cl
inactive: Potency [1] | Potency [2] | Potency [3] | Potency [4] | Potency [5] | Potency [7] | Potency [8]

COc1ccc2cccc(CCNC(C)=O)c2c1
inactive: Potency [1] | Potency [2] | Potency [3] | Potency [4] | Potency [5] | Potency [6] | Potency [7] | Potency [8]

Nc1c(CC(=O)O)cccc1C(=O)c1ccc(Br)cc1
inactive: Potency [1] | Potency [2] | Potency [3] | Potency [4] | Potency [5] | Potency [6] | Potency [7] | Potency [8]

C=C(C)C(=O)OCCO
inactive: Potency [1] | Potency [2] | Potency [3] | Potency [4] | Potency [5] | Potency [6] | Potency [7] | Potency [8]
